# Only a selection was taken, and hits are over-represented in it overall.
# EZH2 inh = EZH2/PRC2 methyltransferase inhibitors, primary screen, biochemical, DELFIA time-resolved fluorescence, single point. Histone-lysine N-methyltransferase EZH2 (Homo sapiens), Q15910. PRC2 H3K27 methylation, DELFIA TRF, 1 h. inhibition, % at 12.5 µM. 57,000 tested, 0.35% active. AID 651548, 2012;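 active = mean inhibition of replicates at least 50% and every single replicate also reaching 50%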;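 note: dimethyl H3K27 on biotinylated H3 21-44 peptide detected by antibody; plate controls were median neutral control wells for no effect and median positive control wells for full effect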
# * marks the source's active call; other numbers are inactive results.
SMILES,EZH2 inh
C[C@@H]1CN([C@H](C)CO)C(=O)c2cc(NS(=O)(=O)c3cccs3)ccc2O[C@@H]1CN(C)Cc1ccccc1,-6
CC(C)C#Cc1cnc2c(c1)C(=O)N([C@@H](C)CO)C[C@H](C)[C@@H](CN(C)C(=O)c1ccc3c(c1)OCO3)O2,-2
C/C=C/c1ccc2c(c1)O[C@H](CN(C)CCC)[C@H](C)CN([C@H](C)CO)S2(=O)=O,-23
COc1ccc(NC(=O)Nc2cccc3c2O[C@H](CN(C)Cc2ccc4c(c2)OCO4)[C@@H](C)CN([C@H](C)CO)C3=O)cc1,0
C[C@H]1CN([C@@H](C)CO)S(=O)(=O)c2ccc(C#Cc3cccc(F)c3)cc2O[C@H]1CN(C)S(=O)(=O)c1cn(C)cn1,-28
COC(=O)CCCCCCC(=O)N/N=C/c1ccc(-c2cccc(Cl)c2)o1,54*
COc1ccc(-c2nc(SCC(=O)Nc3ccc(Br)c(Cl)c3)n[nH]2)cc1,57*
Cc1cc(=O)c2c(O)c3c(O)cc(O)c4c5c(O)cc(O)c6c(O)c7c(=O)cc(C)c8c1c2c(c34)c(c65)c78,64*
N#Cc1c(C(F)(F)F)cc(-c2cccs2)nc1SCC(=O)Nc1ccc2ccccc2c1,-26
Nc1nc(SCC(=O)c2ccc(Oc3ccccc3)cc2)n[nH]1,-10
O=C(COc1ccccc1[N+](=O)[O-])Nc1ccc2oc(-c3ccccc3F)nc2c1,0
CCOc1ccc2nc(NCc3cc(OC)c(OC)cc3OC)sc2c1,-13
C[C@@H]1CN([C@H](C)CO)C(=O)c2cc(NS(=O)(=O)c3ccc(Cl)cc3)ccc2O[C@@H]1CN(C)Cc1ccccc1,6
Cc1ccc(C)c(OCCCCSc2ncccn2)c1Cl,56*
COc1cccc(C#Cc2cnc3c(c2)C(=O)N([C@@H](C)CO)C[C@@H](C)[C@@H](CN(C)C(=O)C2CCCCC2)O3)c1,-10
O=C(CCCCC(=O)N/N=C/c1cccc(O)c1O)NO,4
C[C@H]1CN([C@@H](C)CO)S(=O)(=O)c2ccc(Br)cc2O[C@H]1CN(C)Cc1ccc(F)cc1,24
CCCc1c(OCCCOc2ccc(OCC(=O)O)cc2)ccc(CC=O)c1O,55*
O=c1cc(-c2ccc(O)c(O)c2)oc2c(C3O[C@H](CO)[C@H](O)[C@H](O)[C@H]3O)c(O)cc(O)c12 (some centres not stated),81*
O=C(Nc1cccc2ccccc12)OCCn1ncc2ccccc2c1=O,-7
Cc1ccc(NC(=O)CSc2nc(-c3ccccc3)cc(=O)[nH]2)cc1Cl,14
O=[N+]([O-])c1cccc(S(=O)(=O)NCCOc2ccccc2-c2ccccc2)c1,53*
O=C(Nc1ccc(O)cc1)c1cc(S(=O)(=O)N2CCOCC2)c(Cl)cc1Cl,6
CC(C)NS(=O)(=O)c1ccc(OCC(=O)O)cc1,-3
Cc1ccc(=O)n(-c2ccccc2)c1,-6
SMILES,EZH2 inh
COc1ccc([Si](C)(C)[C@H]2[C@H](CCn3cc([C@H](O)c4ccccc4)nn3)O[C@@]3(C(=O)N(Cc4ccc(N5CCC5=O)cc4)c4ccccc43)[C@@H]2C)cc1,-2
O=C(O)COc1ccc(Cl)cc1CO,-5
CCOc1ccc(NC(=S)Nc2sc3c(c2C(=O)OC)CCC3)c([N+](=O)[O-])c1,39
O=C(COc1ccccc1)Nc1ccc2oc(-c3ccc(Cl)cc3)nc2c1,-12
C[C@H]1CN([C@@H](C)CO)C(=O)Cc2cc(NS(=O)(=O)c3cccs3)ccc2O[C@@H]1CN(C)Cc1ccc(C(=O)Nc2ccccc2N)cc1,-9
O=C1O[C@H](c2ccccc2)[C@H](c2ccccc2)N2[C@H]1[C@@H](C(=O)O)[C@]1(C(=O)Nc3ccc(C#CCCO)cc31)[C@H]2c1ccccc1OCCO,23
C[C@@H]1CN([C@@H](C)CO)C(=O)Cc2cc(NC(=O)CCC(F)(F)F)ccc2O[C@@H]1CN(C)C(=O)Nc1ccc2c(c1)OCO2,-1
CO[C@@H]1CN(C)C(=O)c2ccc(NC(C)=O)cc2OC[C@@H](C)N(C(=O)c2ccccn2)C[C@@H]1C,8
COc1ccc(OC)c(NC(=O)COc2ccc(C(C)(C)C)cc2)c1,35
CC1(C)CC[C@]2(C(=O)O)CC[C@]3(C)C(=CCC4[C@@]5(C)C[C@@H](O)[C@H](O)C(CO)(CO)C5CC[C@]43C)C2[C@@H]1O (some centres not stated),44
C[C@H](CO)N1C[C@H](C)[C@@H](CN(C)Cc2ccncc2)Oc2ccc(NC(=O)CCC(F)(F)F)cc2CC1=O,4
CCCNC(=O)Nc1ccc2c(c1)OC[C@@H](C)N(C)C[C@H](C)[C@@H](OC)CN(C)C2=O,5
Cc1ccc(S(=O)(=O)Nc2ccc3c(c2)C(=O)N([C@@H](C)CO)C[C@H](C)[C@H](CN(C)Cc2ccncc2)O3)cc1,9
O=c1c(O[C@@H]2OC[C@H](O)[C@H](O)[C@H]2O)c(-c2ccc(O)c(O)c2)oc2cc(O)cc(O)c12,69*
C[C@H](CO)N1C[C@H](C)[C@@H](CN(C)S(=O)(=O)c2ccc3ccccc3c2)OCc2cn(nn2)CCCC1=O,2
CC(=O)N(C)C[C@@H]1Oc2cc(C#CC(C)C)ccc2S(=O)(=O)N([C@H](C)CO)C[C@@H]1C,-9
COC(=O)CCCCCCC(=O)N/N=C/c1ccc(OCCO)cc1,18
C[C@@H]1O[C@@H](OCC2OC(OC3C(OC4C(Oc5c(-c6ccc(O)c(O)c6)oc6cc(O)cc(O)c6c5=O)OC(CO)C(O)C4O)OC(CO)C(O)C3O)C(O)C(O)C2O)[C@H](O)[C@H](O)[C@H]1O (some centres not stated),6
C[C@@H]1CN([C@@H](C)CO)C(=O)c2ccccc2-c2ccccc2CO[C@@H]1CN(C)C(=O)[C@@H](Cc1ccccc1)N(C)C,-4
C[C@@H]1CN([C@@H](C)CO)C(=O)Cc2cc(NC(=O)CCN3CCOCC3)ccc2O[C@H]1CN(C)Cc1ccc2c(c1)OCO2,-7
Cc1ccc2c(CC(=O)NCc3ccco3)coc2c1C,-10
COC(=O)c1ccccc1NC(=O)c1ccc(NC(=O)COc2ccccc2)cc1,10
O=S(=O)(Cc1ccccc1)NCC[C@H]1CC[C@H](NS(=O)(=O)c2ccc(F)cc2)[C@H](CO)O1,-3
CC1(C)CC[C@]2(C(=O)O)CC[C@]3(C)C(=CCC4[C@@]5(C)CC[C@H](O[C@@H]6OC[C@H](O)[C@H](O)[C@H]6O)[C@@](C)(CO)C5CC[C@]43C)C2C1 (some centres not stated),-12
CCOC(=O)c1ccc(NC(=O)Cn2c(=O)oc3ccccc32)cc1,6
C=Cc1ccc(O[C@@H]2O[C@H](CO[C@@H]3O[C@@H](C)[C@H](O)[C@@H](O)[C@H]3O)[C@@H](O)[C@H](O)[C@H]2O)cc1,87*
Cc1cc2oc(=O)cc(CN(C)Cc3ccccc3)c2cc1C(C)C,50*
CC1(C)CC[C@]2(C(=O)O[C@@H]3O[C@H](CO)[C@@H](O)[C@H](O)[C@H]3O)CC[C@]3(C)C(=CCC4[C@@]5(C)CC[C@H](OC6O[C@H](CO)[C@@H](O)[C@H](O[C@@H]7O[C@H](CO)[C@@H](O)[C@H](O)[C@H]7O)[C@H]6O)C(C)(C)C5CC[C@]43C)[C@@H]2C1 (some centres not stated),-18
COc1ccc(CC(=O)Nc2cccc(C(=O)Nc3ccccc3C(=O)O)c2)cc1OC,3

# From PubChem BioAssay
